Results published in PubChem BioAssay (EPA / NIEHS).
Inconclusive results are not listed. The source made the active and inactive calls. The calls were made as follows: active = hit-call score of the fitted dose curve at least 0.9, where 1 is the maximum; inconclusive = response in the unintended direction; inactive = score below 0.9.

test: CCTE_Shafer_MEA_acute_LDH: CCTE's Lactate Dehydrogenase Assay for Cytotoxicity in the Neural Acute Assay, Shafer Lab (AID 2284086);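 also: active means LDH release rises above DMSO vehicle level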
Method: CCTE_Shafer_MEA_acute assay is conducted using Axion Biosystems 48 well microelectrode array (MEA) plates and Maestro recording system. Each well of the MEA plate contains a grid of 16 microelectrodes embedded in the culture surface. Electrically active cells, such as neurons, can be cultured over the electrodes, and electrical activity in these cells can be recorded extracellularly. The spontaneous firing of neurons is captured from each electrode on a microsecond timescale providing both temporally and spatially precise data. […] The CCTE_Shafer_MEA_acute assay uses primary cultures of rat cortical neurons. As these cultures mature over time, neural networks develop functional activity and form cohesive networks in which electrical activity can be highly coordinated. Baseline 40-minute recordings are made on days post-plating 13 or 15, followed by a secondary 40-minute recording after chemical exposure.CCTE_Shafer_MEA_acute_LDH is a component of the CCTE_Shafer_MEA_acute assay. It measures the lactate dehydrogenase enzyme activity using spectrophotometry.Data from the assay component CCTE_Shafer_MEA_acute_LDH was analyzed into 1 assay endpoint. This assay endpoint, CCTE_Shafer_MEA_acute_LDH, was analyzed in the positive analysis fitting direction relative to DMSO as the negative control and baseline of activity. Using a type of viability reporter, gain-of-signal activity can be used to understand cell viability.
Immediately following the 40 min recording in the presence of compounds, 50 uL of media was removed from each well and transferred to a sterile 96-well plate. This was used to determine LDH released from cells during compound exposure using a kit from Promega where absorbance was determined in a Molecular Devices VersaMax plate reader at 490 nm.

Structure (SMILES) | outcome
CN1CCN(c2ccccc2/C=C2\SCCN(c3ccc(Cl)c(Cl)c3)C2=O)CC1 | inactive
O=C(O)c1ccccc1C(c1ccc(O)cc1)c1ccc(O)cc1 | inactive
OCCC(F)(F)C(F)(F)C(F)(F)C(F)(F)C(F)(F)C(F)(F)C(F)(F)C(F)(F)F | inactive
CCCCCCCCCCCCN1CCCC1=O | inactive
CC[C@H](c1ccc(O)cc1)[C@@H](CC)c1ccc(O)cc1 | inactive
CCC(=C(c1ccc(O)cc1)c1ccc(OCCN(C)C)cc1)c1ccccc1 | inactive
NC(=O)N(O)[C@@H]1C=C[C@H](Oc2cccc(Oc3ccc(F)cc3)c2)C1 | inactive
CCCCCCCCCCCCc1ccccc1S(=O)(=O)O | inactive
CC(=O)NC1(c2cccc(F)c2)CCN(CC[C@@]2(c3ccc(Cl)c(Cl)c3)CN(c3ccccc3)C(=O)CO2)CC1 | inactive
OC1CCC(C2CCCCC2)CC1 (centres undefined) | inactive
CC(C)CCCCCCOC(=O)CCCCC(=O)OCCCCCCC(C)C | inactive
Cc1cc(CCN2CCN(c3nsc4ccccc34)CC2)cc2c1NC(=O)CC2(C)C | inactive
CC#C[C@]1(O)CC[C@H]2[C@@H]3CCC4=CC(=O)CCC4=C3[C@@H](c3ccc(N(C)C)cc3)C[C@@]21C | inactive
CCCOc1sc(C(=O)N2CCC(c3cc(CN)ccc3F)CC2)c(C)c1Br | inactive
